Bioassay records: PubChem BioAssay, Broad Institute
Compounds with a hit are over-represented: about 6.7% of the library has one in this group of screens.
T cruzi growth-1 – inhibitors of T. cruzi proliferation | 77,000 compounds, 5.9% hits | T. cruzi beta-gal in NIH3T3, GalScreen luminescence, 90 h | inhibition, % at 8.34 µM | AID 624255;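 active means mean inhibition above about 93%, with at least 55% of replicates each passing it, limit read from the data, passing the limit was not always enough; inconclusive means only one of those two conditions holds; inactive means neither condition holds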
C diff growth – blocks growth of Clostridium difficile; Clostridium difficile clinical isolate growth, OD600, 24 h; active compounds read low; growth activity, negative = inhibition, % at 16 µg/mL (by protocol); 86,000 compounds, 0.25% hits; AID 1259249;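 active means mean growth activity at or below -80% and every replicate also at or below -80%; inconclusive means mean at or below -80% but some replicate above -80%; inactive means mean growth activity above -80%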;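 further: 0% = DMSO wells and -100% = levofloxacin 16 µg/mL wells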
Pf Dd2 inh – P. falciparum Dd2 growth inhibition; 94,000 compounds, 2.3% hits; SYBR Green, 72 h; active compounds read low; activity change, % at 10 µM; AID 1159554; in the data active means activity change below about -80%; inconclusive means no clear call, values can overlap the other calls
T cruzi growth-2 – inhibitors of T. cruzi proliferation | 5,600 compounds, 72% hits | AID 651739 | inhibition, % at 8.35 µM | T. cruzi beta-gal in NIH3T3, GalScreen luminescence, 90 h | shares compounds with T cruzi growth-1;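 active means mean replicate inhibition above about 95% and at least 55% of replicates individually reaching it, limit read from the data; inconclusive means only one of the two criteria is met; inactive means neither criterion is met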
T cruzi growth-3 – blocks T. cruzi growth in NIH3T3 host cells; inhibition, % at 2.09 µM; 5,600 compounds, 21% hits; shares compounds with T cruzi growth-1; T. cruzi beta-gal in NIH3T3, GalScreen luminescence, 90 h; AID 651740;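 active means mean inhibition above about 95%, with at least 55% of replicates also reaching it, limit read from the data; inconclusive means meets just one of the two conditions; inactive means meets neither condition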;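 further: plate controls were neutral control median for no effect and positive control median for full effect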
NIH3T3 tox – cytotoxicity in mouse NIH/3T3 fibroblasts; cytotoxicity (signal decrease), % at 8.35 µM; shares compounds with T cruzi growth-1; NIH/3T3 viability, CellTiter-Glo ATP luminescence, 90 h; 5,600 compounds, 14% hits;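 active means mean signal decrease across replicates above about 35% based on untreated-well scatter, with enough replicates individually passing, limit read from the data; inconclusive means no rule stated though some were filed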;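 further: 0% = median of neutral control wells and 100% = median of positive control wells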
3T3 cytotox 2 – cytotoxicity in mouse NIH/3T3 fibroblasts. 5,600 compounds, 56% hits. inhibition, % at 24.9 µM. NIH/3T3 viability, CellTiter-Glo ATP luminescence, 90 h. shares compounds with T cruzi growth-1. AID 651744;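 active means mean loss of cell viability signal at or above a set limit, and enough replicates individually reaching it; inconclusive means meets only the mean limit or only the replicate share; inactive means meets neither condition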;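 further: 0% = median of neutral control wells and 100% = median of positive control wells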
* = called active by the depositor; ? = inconclusive; . = no result shown; ! = a repeat was not active.

SMILES | T cruzi growth-1 | C diff growth | Pf Dd2 inh | T cruzi growth-2 | T cruzi growth-3 | NIH3T3 tox | 3T3 cytotox 2
O=C(Cc1ccccc1)N1CCCCN2[C@H](CO)[C@@H](c3ccc(C#CC4(O)CCCC4)cc3)[C@H]2C1 | 88 | 0 | -3 | . | . | . | .
C/C=C/c1ccc(C2[C@@H]3CN(Cc4cccnc4)C[C@H]2N3)cc1 (some centres undefined) | . | 0 | -84*! | . | . | . | .
C[C@H]1CN([C@@H](C)CO)C(=O)c2c(c3ccccc3n2C)-c2ccccc2CO[C@@H]1CN(C)C(=O)Oc1ccccc1 | . | 3 | -60 | . | . | . | .
CC(C)CC#Cc1ccc([C@H]2[C@@H](CO)N3CCCCN(C(=O)Cc4ccccn4)C[C@H]23)cc1 | 73 | -20 | -2 | . | . | . | .
COC(=O)[C@@H]1[C@@H](CO)[C@@H]2Cn3c(ccc(C4=CCCC4)c3=O)[C@H]1N2C(=O)CC1CC1 | 4 | 1 | 10 | . | . | . | .
C/C=C/c1ccc(C2[C@@H]3CN(C(C)=O)C[C@H]2N3)cc1 (some centres undefined) | . | 2 | -7 | . | . | . | .
COC(=O)[C@@H]1[C@@H](CO)[C@@H]2Cn3c(ccc(C4=CCCCC4)c3=O)[C@H]1N2Cc1ccccc1OC | . | 0 | -16 | . | . | . | .
O=C(Cc1cccnc1)N1CCCCN2[C@@H](CO)[C@H](c3ccc(C#CC4(O)CCCC4)cc3)[C@@H]2C1 | 41 | -5 | 19 | . | . | . | .
COc1ccc(OC(=O)N(C)C[C@@H]2OCc3ccccc3-c3c(n(C)c4ccccc34)C(=O)N([C@@H](C)CO)C[C@H]2C)cc1 | . | -2 | -68 | . | . | . | .
O=C(Cc1cccnc1)N1CCCCN2[C@H](CO)[C@@H](c3ccc(C#CC4CC4)cc3)[C@@H]2C1 | 48 | -9 | -16 | . | . | . | .
COc1ccc(-c2ccc([C@@H]3[C@@H](CO)N4CCCCN(C(=O)Cc5ccccc5)C[C@H]34)cc2)cc1 | ? | 1 | -79 | 97* | 55 | 32 | 105*
C/C=C/c1ccc(C2[C@@H]3CN(Cc4ccccn4)C[C@H]2N3)cc1 (some centres undefined) | . | 1 | -13 | . | . | . | .
O=C(Cc1ccccn1)N1CC2(C1)[C@@H](c1ccccc1)[C@@H](CO)N2Cc1ccccn1 | . | 1 | 8 | . | . | . | .
O=C(Cc1cccnc1)N1CCCCN2[C@H](CO)[C@@H](c3ccc(C#CC4CCCC4)cc3)[C@H]2C1 | ? | -4 | -29 | 80 | 3 | 5 | 104*
C[C@@H]1CN([C@H](C)CO)C(=O)c2c(c3ccccc3n2C)-c2ccccc2CO[C@H]1CN(C)C(=O)Oc1ccccc1 | . | -3 | -12 | . | . | . | .
O=C(Cc1ccccc1)N1CCCCN2[C@H](C1)[C@@H](c1ccc(-c3ccccc3)cc1)[C@@H]2CO | -2 | 50 | -26 | . | . | . | .
Cc1ccc(OC(=O)N(C)C[C@@H]2OCc3ccccc3-c3c(n(C)c4ccccc34)C(=O)N([C@@H](C)CO)C[C@@H]2C)cc1 | . | 1 | -40 | . | . | . | .
O=C(Cc1cccnc1)N1CCCCN2[C@H](C1)[C@H](c1ccc(C#CC3CCCC3)cc1)[C@@H]2CO | 104* | -1 | 5 | 90 | 30 | -9 | 97*
O=C(Cc1ccccc1)N1CCCCN2[C@H](C1)[C@@H](c1ccc(C#Cc3ccccc3)cc1)[C@@H]2CO | 115* | -2 | -34 | 98* | 73 | ? | 103*
C/C=C/c1ccc(C2[C@@H]3CN(Cc4cccc(F)c4)C[C@H]2N3)cc1 (some centres undefined) | . | 70 | -88*! | . | . | . | .
O=C(NC[C@H]1CC[C@H]2[C@H](CN2Cc2cccnc2)O1)C1CC1 | . | -6 | 44 | . | . | . | .
O=C(Cc1cccnc1)N1CCCCN2[C@H](CO)[C@H](c3ccc(C#CC4CCCC4)cc3)[C@H]2C1 | 100* | -12 | -2 | 100* | 45 | 32 | 106*
O=C(Cc1ccccc1)N1CCCCN2[C@H](C1)[C@H](c1ccc(C#Cc3ccccc3)cc1)[C@@H]2CO | 131* | 5 | -8 | 104* | 57 | 33 | 104*
O=C(Cc1ccccc1)N1CC2(C1)[C@@H](c1ccccc1)[C@@H](CO)N2Cc1cccc(F)c1 | . | 1 | -28 | . | . | . | .
O=C(Cc1cccnc1)N1CCCCN2[C@H](CO)[C@H](c3ccc(C#CC4(O)CCCC4)cc3)[C@@H]2C1 | 18 | -1 | 27 | . | . | . | .
SMILES | T cruzi growth-1 | C diff growth | Pf Dd2 inh | T cruzi growth-2 | T cruzi growth-3 | NIH3T3 tox | 3T3 cytotox 2
COc1ccc(C#Cc2ccc([C@H]3[C@@H](CO)N4CCCCN(C(=O)Cc5ccccc5)C[C@H]34)cc2)cc1 | 77 | -3 | -71 | . | . | . | .
CC(=O)N1[C@@H]2c3ccc(-c4cccc(C(=O)N(C)C)c4)c(=O)n3C[C@H]1[C@H](CO)[C@H]2C(=O)O | . | 7 | 41 | . | . | . | .
COc1ccc(-c2ccc([C@H]3[C@@H](CO)N4CCCCN(C(=O)Cc5ccccc5)C[C@H]34)cc2)cc1 | 91 | -1 | -23 | . | . | . | .
O=C(Cc1cccnc1)N1CCCCN2[C@@H](CO)[C@@H](c3ccc(C#CC4CCCC4)cc3)[C@@H]2C1 | 105* | 3 | -62 | ? | -4 | 7 | 102*
CN1[C@@H]2Cn3c(cccc3=O)[C@H]1[C@@H](C(=O)NCC1CC1)[C@@H]2CO | -33 | 17 | . | . | . | . | .
COc1ccc(-c2ccc3n(c2=O)C[C@@H]2[C@@H](CO)[C@H](C(=O)O)[C@H]3N2C(=O)c2ccccc2F)cc1 | -5 | -3 | . | . | . | . | .
O=C(Cc1cccnc1)N1CCCCN2[C@@H](CO)[C@@H](c3ccc(C#CC4(O)CCCC4)cc3)[C@@H]2C1 | 61 | 2 | -15 | . | . | . | .
COc1ccc(C#Cc2ccc([C@@H]3[C@@H](CO)N4CCCCN(C(=O)Cc5ccccc5)C[C@@H]34)cc2)cc1 | 111* | 3 | -31 | 90 | 104* | -1 | 103*
O=C(Cc1cccnc1)N1CCCCN2[C@H](C1)[C@@H](c1ccc(C#CC3CC3)cc1)[C@@H]2CO | -155 | -4 | -10 | . | . | . | .
CCCN1[C@@H]2Cn3c(ccc(-c4cccc(OC)c4)c3=O)[C@H]1[C@@H](C(=O)OC)[C@@H]2CO | . | 2 | 4 | . | . | . | .
Cc1ccc(OC(=O)N(C)C[C@H]2OCc3ccccc3-c3c(n(C)c4ccccc34)C(=O)N([C@H](C)CO)C[C@@H]2C)cc1 | . | 14 | -87* | . | . | . | .
O=C(Cc1cccnc1)N1CCCCN2[C@@H](CO)[C@H](c3ccc(C#CC4CC4)cc3)[C@@H]2C1 | 108* | -8 | -76 | 100* | 51 | 20 | 20
CCN1[C@@H]2c3ccc(-c4ccc(OC)cc4)c(=O)n3C[C@H]1[C@H](CO)[C@H]2C(=O)OC | -31 | -3 | . | . | . | . | .
O=C(Cc1ccccc1)N1CCCCN2[C@H](CO)[C@@H](c3ccc(-c4ccccc4)cc3)[C@@H]2C1 | 31 | 50 | 15 | . | . | . | .
O=C(Cc1ccccc1)N1CCCCN2[C@@H](CO)[C@H](c3ccc(-c4ccccc4)cc3)[C@@H]2C1 | 100* | 58 | 9 | 103* | 75 | 25 | 102*
